MEKK2mut PB1 HTS: signal of MEK5 binding to mutant human MEKK2 PB1 domain. bead flow cytometry, Alexa488-MEK5 binding to MEKK2 mutant. percent response, % at 10 µM. 290,000 compounds, 0.35% hits; in the data active = percent response above about 24%, passing the limit was not always enough
NTR1 agonist: NTR1 (human) agonism; P30989; NTR1-U2OS beta-arrestin-GFP spot imaging, agonist mode; activation, % at 20 µM; 330,000 compounds, 0.17% hits;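 active = activation at or above 40% of the spot to cytoplasm intensity ratio, with at least 20 cells analyzed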
Target sequence (P30989 whole entry, looked up): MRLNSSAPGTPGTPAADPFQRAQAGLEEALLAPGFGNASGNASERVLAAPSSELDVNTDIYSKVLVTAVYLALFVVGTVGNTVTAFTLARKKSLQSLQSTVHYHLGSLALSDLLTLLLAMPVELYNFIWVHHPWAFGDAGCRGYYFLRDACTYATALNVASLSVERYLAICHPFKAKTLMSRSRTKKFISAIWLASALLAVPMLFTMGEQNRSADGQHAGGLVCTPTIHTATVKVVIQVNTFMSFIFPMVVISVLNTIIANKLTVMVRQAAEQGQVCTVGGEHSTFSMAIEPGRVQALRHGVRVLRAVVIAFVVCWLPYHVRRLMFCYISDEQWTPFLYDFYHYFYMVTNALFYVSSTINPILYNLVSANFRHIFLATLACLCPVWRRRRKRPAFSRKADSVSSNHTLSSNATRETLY
MEKK3 PB1 HTS: raises or lowers MEK5 binding to the human MEKK3 PB1 domain | Q99759 | 290,000 compounds, 1.4% hits | bead-based flow cytometry, Alexa488-MEK5 binding to MEKK3; actives lie on both sides; 0 = blocked by unlabeled MEK5, 100 = vehicle | binding response (% of control), % at 10 µM;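 active = binding response more than 3 SD above or below the average of its plate-row segment, actives on both sides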;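 note: Alexa488 bead fluorescence after subtracting the streptavidin-only scavenger bead signal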
TMEM16A inh: mouse TMEM16A channel inhibition, primary screen | Q8BHY3 | HEK293 TMEM16A/YFP iodide influx fluorescence, ionomycin | normalized B-score (activity score, 25-100; higher = stronger inhibition) at 10 µM | 310,000 compounds, 1.2% hits | AID 588511;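 active = ratio plate-corrected score three or more library SD toward inhibition, starting fluorescence score within five deviations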;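 note: score derived from kinetic fluorescence span divided by baseline fluorescence per well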
MEKK2 WT-MEK5: raises or lowers MEK5 binding to wildtype human MEKK2 PB1 domain | Q9Y2U5 | bead flow cytometry, Alexa488-MEK5 binding to MEKK2 WT; actives lie on both sides | binding response (% of control), % at 10 µM | 290,000 compounds, 1.1% hits; in the data active = binding response below about 67% or above about 130%
ANO1 activ: activators or potentiators of mouse TMEM16A chloride channel. Q8BHY3. HEK293 TMEM16A/YFP-H148Q/I152L, iodide quench fluorescence; hits give low values. B-score at 10 µM. 340,000 compounds, 0.3% hits. AID 623877;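 active = fluorescence-ratio B-score plate-corrected deviation score at least 3 library SD below zero, with starting fluorescence score within 5 deviations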;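 note: channel opened by trigger with iodide after compound preincubation; score built on the fluorescence ratio of max minus min over baseline; more negative score means more quench and so TMEM16A activation or potentiation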
MEKK2wt confirm: raises or lowers MEK5 binding to wildtype human MEKK2, retest; shares compounds with MEKK3 PB1 HTS; bead flow cytometry, Alexa488-MEK5 binding to MEKK2 WT; actives lie on both sides; binding response (% of control), % at 10 µM; 5,900 compounds, 2.4% hits; in the data active = binding response below about 16% or above about 210%; inactive = in between
MEKK2mut-MEK5: signal of MEK5 binding to mutant human MEKK2, retest; bead flow cytometry, Alexa488-MEK5 binding to MEKK2 mutant; 5,900 compounds, 2% hits; percent response, % at 10 µM; AID 1893; shares compounds with MEKK3 PB1 HTS; in the data active = percent response mostly above about 71%, no sharp cut-off; inactive = mostly below about 38%;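 note: higher means compound restores mutant binding toward wildtype level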
MEKK3 confirm: MEKK3-MEK5 PB1 inhibition, single concentration confirmation | shares compounds with MEKK3 PB1 HTS | binding response (% of control), % at 10 µM | bead flow cytometry, Alexa488-MEK5 binding to MEKK3; hits give low values | 5,900 compounds, 1.8% hits | AID 1894;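 active = binding response below 72% of control, or above a set upper limit, though filed actives all read lower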;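 note: lower values mean stronger disruption of MEK5 binding to MEKK3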
Large screens that a line does not name were inactive (follow-up assays come after a bar, where shown); [ ] = another dose, or the depositor's remark. Only some compounds are listed: those with a hit (about 3.4% of all), similar ones and a draw of the others.

CCN(CC(=O)NC)S(=O)(=O)c1ccc(Br)cc1	MEKK2mut PB1 HTS 24 | MEKK2wt confirm inactive | MEKK2mut-MEK5 inactive | MEKK3 confirm inactive
CCOc1ccc(NC(=O)c2ccc3c(SCC(=O)O)c4c(nc3c2)CCCC4)cc1	MEKK3 PB1 HTS 137.0 | MEKK2wt confirm inactive | MEKK2mut-MEK5 inactive | MEKK3 confirm inactive
Cc1ccc(NC(=O)CC(C(=O)O)c2ccccc2)cc1 (stereo unspecified)	none
CC(C)Cc1ccc(CN2CCCC(NC(=O)CCN3CCCCC3=O)C2)cc1 (stereo unspecified)	none
Cc1cccc(NS(=O)(=O)c2nnc(NC(=O)c3ccc(Cl)cc3)s2)c1	none
COC(=O)c1c(NC(=O)CN(C)CC(=O)Nc2ccc(C)cc2)sc2c1CCC(C)C2 (stereo unspecified)	none (no result: MEKK2mut PB1 HTS, MEKK3 PB1 HTS, TMEM16A inh, MEKK2 WT-MEK5)
CCN(CC(=O)NCc1ccc(Cl)cc1)C(=O)COc1cccc(C(F)(F)F)c1	none (no result: MEKK2mut PB1 HTS, MEKK3 PB1 HTS, MEKK2 WT-MEK5)
Cc1ccccc1-c1cc(C(=O)NCc2ccc(OC(F)(F)F)cc2)n(CC2CC(c3cccnc3)=NO2)n1 (stereo unspecified)	none (no result: MEKK2mut PB1 HTS, MEKK3 PB1 HTS, TMEM16A inh, MEKK2 WT-MEK5)
COC(=O)c1cnn2c1C(=O)N(Cc1cccs1)CC2	none
COC(=O)CCC(=O)OC1(C)C(=O)C=C2C=C(C3CC3)N(C(CO)CO)C=C2C1=O (stereo unspecified)	MEKK2 WT-MEK5 151 | MEKK2wt confirm inactive | MEKK2mut-MEK5 inactive | MEKK3 confirm inactive
O=C(Cc1ccccc1)Nc1nc(-c2cccs2)cs1	none
CN(CC(=O)NCc1ccccn1)S(=O)(=O)c1ccc2ccccc2c1	MEKK3 PB1 HTS 135.0 | MEKK2wt confirm inactive | MEKK2mut-MEK5 inactive | MEKK3 confirm inactive
CCOc1ccc(NCC(=O)c2ccc(C)cc2)cc1	none
C[C@@]12C(=O)NCC(=O)N1[C@@H]1c3cc(Br)ccc3OC[C@@H]1[C@@H]2c1ccccc1	none (no result: MEKK2mut PB1 HTS, MEKK3 PB1 HTS, TMEM16A inh, MEKK2 WT-MEK5)
Cc1c(C)n(CC(O)CN2CCCCCC2)c2ccccc12 (stereo unspecified)	none
COC(=O)c1ccc(/C=C(\C#N)c2ccccn2)cc1	MEKK3 PB1 HTS 2.0[inhibitor], MEKK2 WT-MEK5 1.0[inhibitor] | MEKK2wt confirm inactive | MEKK2mut-MEK5 inactive | MEKK3 confirm inactive
CN1C(=CC=C2C=C(I)C(=O)C(I)=C2)C(C)(C)c2ccccc21	MEKK3 PB1 HTS 40.0[inhibitor], MEKK2 WT-MEK5 -1.0[inhibitor] (no result: NTR1 agonist, TMEM16A inh) | MEKK2wt confirm inactive | MEKK2mut-MEK5 inactive | MEKK3 confirm 68.0
COC(=O)CCC(=O)OC1(C)C(=O)C=C2C=C(C3CC3)N(Cc3ccc4c(c3)OCO4)C=C2C1=O (stereo unspecified)	MEKK2 WT-MEK5 -7.0[inhibitor] | MEKK2wt confirm inactive | MEKK2mut-MEK5 inactive | MEKK3 confirm inactive
Cc1cc2ccccc2n1CCNC(=O)c1ccc(S(=O)(=O)N2CCCCC2)cc1	MEKK3 PB1 HTS 82[inhibitor] | MEKK2wt confirm inactive | MEKK2mut-MEK5 inactive | MEKK3 confirm inactive
COC(=O)CCC(=O)OC1(C)C(=O)C=C2C=C(C3CC3)N(CCN3CCOCC3)C=C2C1=O (stereo unspecified)	MEKK2 WT-MEK5 143 | MEKK2wt confirm inactive | MEKK2mut-MEK5 inactive | MEKK3 confirm inactive
COCCNC(=O)Cn1c(=O)oc2cc(S(=O)(=O)N3CC(C)CC(C)C3)ccc21 (stereo unspecified)	none
Cc1ccc(NC(=S)N/N=C2\CCCCC2C)cc1 (stereo unspecified)	none
N#Cc1c(C(F)(F)F)cc(-c2ccccc2)[nH]c1=O	MEKK3 PB1 HTS 127 | MEKK2wt confirm inactive | MEKK2mut-MEK5 inactive | MEKK3 confirm inactive
CCCn1c(CNC(=O)Cc2ccccc2)nc2ccccc21	MEKK3 PB1 HTS 32[inhibitor], MEKK2 WT-MEK5 38[inhibitor] | MEKK2wt confirm inactive | MEKK2mut-MEK5 inactive | MEKK3 confirm inactive
COc1cc(CNCCCN2CCOCC2)cc(Br)c1OCc1ccc(Cl)cc1	MEKK2 WT-MEK5 158.0 | MEKK2wt confirm inactive | MEKK2mut-MEK5 inactive | MEKK3 confirm inactive
COc1ccc(C)cc1S(=O)(=O)N1CCC(C(=O)NC2CCCC2)CC1	none
COc1ccc(/C=C/c2cc(C(F)(F)F)on2)cc1	MEKK3 PB1 HTS 50.0[inhibitor] | MEKK2wt confirm inactive | MEKK2mut-MEK5 inactive | MEKK3 confirm inactive
CC(Sc1nnnn1-c1cccc(F)c1)C(=O)NC1CCCC1 (stereo unspecified)	none (no result: MEKK2mut PB1 HTS, MEKK3 PB1 HTS, TMEM16A inh, MEKK2 WT-MEK5)
COc1ccc(/C=N/NC(=O)CCC(=O)Nc2ccccc2)cc1OC	none
Cc1ccc(C(=O)N/C(=C\c2ccc(-c3ccccc3[N+](=O)[O-])o2)C(=O)NCCCN(C)C)cc1	MEKK2mut PB1 HTS 25.0 | MEKK2wt confirm inactive | MEKK2mut-MEK5 inactive | MEKK3 confirm inactive
Cc1cc(N/N=C/c2ccc(Cl)cc2Cl)nc(NCc2ccccc2)n1	MEKK2 WT-MEK5 161 | MEKK2wt confirm inactive | MEKK2mut-MEK5 inactive | MEKK3 confirm inactive
Cc1ccc2nc(/C(C#N)=C\c3ccc([N+](=O)[O-])o3)[nH]c2c1	MEKK3 PB1 HTS 70.0[inhibitor] | MEKK2wt confirm inactive | MEKK2mut-MEK5 inactive | MEKK3 confirm inactive
CCc1nnc(NC(=O)CSc2nnc(-c3ccc(NS(=O)(=O)c4ccccc4)cc3)o2)s1	none
COCc1c(C(=O)OCC(=O)NCc2ccco2)oc2ccccc12	none (no result: MEKK2mut PB1 HTS, MEKK3 PB1 HTS, TMEM16A inh, MEKK2 WT-MEK5)
O=C(Nc1ccc2c(c1)OCO2)C1CCCCN1S(=O)(=O)c1ccccc1 (stereo unspecified)	none
O=C(Oc1ccc2ccccc2c1Br)N1CCCCCC1	none
COc1ccc(N2C(=O)CC(Sc3nc(C)cc(C)c3C#N)C2=O)cc1 (stereo unspecified)	MEKK3 PB1 HTS 1.0[inhibitor], MEKK2 WT-MEK5 -7.0[inhibitor] | MEKK2wt confirm inactive | MEKK2mut-MEK5 inactive | MEKK3 confirm inactive
Cc1cccnc1NC(=O)c1csnn1	MEKK3 PB1 HTS 65[inhibitor], MEKK2 WT-MEK5 30[inhibitor] | MEKK2wt confirm inactive | MEKK2mut-MEK5 inactive | MEKK3 confirm inactive
O=C(NCCN1CCOCC1)c1cc2cc([N+](=O)[O-])ccc2s1	none
COC(=O)c1cc(NC(=O)c2ccccc2)c(=O)oc1/C=C/Nc1ccc(Oc2ccccc2)cc1	MEKK2mut PB1 HTS 734.0, MEKK2 WT-MEK5 218.0 (no result: TMEM16A inh) | MEKK2wt confirm inactive | MEKK2mut-MEK5 inactive | MEKK3 confirm inactive
CCN1CCN(c2nc3ccccc3nc2C(C#N)S(=O)(=O)c2ccc(C)c(C)c2)CC1 (stereo unspecified)	none (no result: MEKK2mut PB1 HTS, MEKK3 PB1 HTS, MEKK2 WT-MEK5)
COc1ccc(C(=O)N2CCc3ccccc32)cc1	MEKK3 PB1 HTS 122 | MEKK2wt confirm inactive | MEKK2mut-MEK5 inactive | MEKK3 confirm inactive
CCC(C)[C@H](NS(=O)(=O)c1ccc(C)cc1)C(=O)N1CCC(C(=O)N2CCC(C(N)=O)CC2)CC1 (stereo partly specified)	none
Cc1noc(C)c1C(=O)Nc1ccc(-n2ccc(C(F)(F)F)n2)cc1	none

Source: PubChem BioAssay
